From PubChem BioAssay (NCI) come the findings set out here.

The panel holds about 79,000 compounds, 15% with a hit somewhere; the sample as a whole holds those more often. A number with no mark means an inactive call. The source made the active and inactive calls. Cut-off read from the data, not from the text of the source: active = growth inhibition above about 70%; inactive = the rest.

Experiment [1] is described as follows: NCI Yeast Anticancer Drug Screen. Data for the rad50 strain (AID 155).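 Note: 0% = growth of vehicle-only cultures of the same strain.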 Conditions: S. cerevisiae rad50 strain growth inhibition, active compounds read high. Summed up:
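Inhibition values express reduced yeast growth in compound-treated cultures relative to vehicle-treated controls.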

Experiment [2] can be described thus: NCI Yeast Anticancer Drug Screen. Data for the mec2-1 strain (AID 157). To be noted: S. cerevisiae mec2-1 strain, active compounds read high. The method, boiled down: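 Each compound was tested on mec2-1 yeast, a strain altered in DNA damage repair or cell cycle control. Growth inhibition is reported relative to vehicle.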
A short description of experiment [3]: NCI Yeast Anticancer Drug Screen. Data for the sgs1 mgt1 strain (AID 161).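 Note: 0% = growth of cultures given vehicle only.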 To be noted: S. cerevisiae sgs1 mgt1 strain, active compounds read high. The method, boiled down:
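Test agents were incubated with a DNA-repair-mutant yeast strain. Growth was then read and compared against vehicle-treated controls.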

The nature of experiment [4]: NCI Yeast Anticancer Drug Screen. Data for the cln2 rad14 strain (AID 165).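 Note: 0% = growth equal to vehicle treated cultures.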 To be noted: S. cerevisiae cln2 rad14 strain, active compounds read high. The method, boiled down: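 Test compounds were added to cln2 rad14 yeast cultures; inhibition of growth was then determined by comparison with vehicle treatment.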
The nature of experiment [5]: NCI Yeast Anticancer Drug Screen. Data for the bub3 strain (AID 167). Conditions: S. cerevisiae bub3 mutant strain, active compounds read high. Summed up: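 Steps: expose the mutant yeast strain to compound; grow alongside vehicle-treated cultures; measure growth; express inhibition against the vehicle cultures.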
Experiment [6] can be described thus: NCI Yeast Anticancer Drug Screen. Data for the mlh1 rad18 strain (AID 175). To be noted: S. cerevisiae mlh1 rad18 strain growth inhibition, active compounds read high. The method, boiled down: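 Inhibition values reflect reduced growth of mutant yeast versus vehicle-treated controls following compound exposure; the mutations affect DNA damage repair.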
[7] abbreviates: at 5.0 µM (retest, dose inferred, filed as 0.5).
Setting [8] is: at 50.0 µM (retest, dose inferred, filed as 5.0).

Regarding `Cn1c(=O)c2c(nc(CCCCCCCc3nc4c(c(=O)n(C)c(=O)n4C)n3C)n2C)n(C)c1=O`, the growth inhibition in experiment [1] (setting [7]) is 4%; in experiment [1] (setting [8]) it was 5%; in experiment [1] (at 50.0 µM) it was 48.9%; in experiment [2] (setting [7]), 1%; in experiment [2] (setting [8]), 18%; in experiment [2] (at 50.0 µM) it was 23.3%. Further, the growth inhibition in experiment [3] (setting [7]) is 2%; in experiment [3] (setting [8]) it was 10%; in experiment [3] (at 50.0 µM), 42%; in experiment [4] (setting [7]), 2%; in experiment [4] (setting [8]), 10%; in experiment [4] (at 50.0 µM), 60.2%. The growth inhibition in experiment [5] (setting [7]) is 7%; in experiment [5] (setting [8]), 4%; in experiment [5] (at 50.0 µM) it was 16.7%; in experiment [6] (setting [7]), -2%; in experiment [6] (setting [8]), 9%; in experiment [6] (at 50.0 µM) it was 35.8%.

On to `CCOC(=O)/C=C1/C(=O)OC2C1OC1OC(C)(C)OC12` (configuration not stated), for which the growth inhibition in experiment [1] (setting [7]) is 9%; in experiment [1] (setting [8]) it was 99% (active); in experiment [1] (at 50.0 µM) it was 6.3%; in experiment [2] (setting [7]) it was 16%; in experiment [2] (setting [8]) it was 100% (active); in experiment [2] (at 50.0 µM), 34.8%. Also, the growth inhibition in experiment [3] (setting [7]) was -5%; in experiment [3] (setting [8]), 100% (active); in experiment [3] (at 50.0 µM), 57%; in experiment [4] (setting [7]) it was 37%; in experiment [4] (setting [8]), 100% (active); in experiment [4] (at 50.0 µM), -15.1%. For the same compound, the growth inhibition was 33% in experiment [5] (setting [7]); 100% (active) in experiment [5] (setting [8]); 26.1% in experiment [5] (at 50.0 µM); 7% in experiment [6] (setting [7]); 99% (active) in experiment [6] (setting [8]); 54.8% in experiment [6] (at 50.0 µM).

As to `CCCC(=O)OCC1CC2C=CC1C2` (configuration not stated), the growth inhibition is 0% in experiment [1] (setting [7]); -3% in experiment [1] (setting [8]); -6.25% in experiment [1] (at 50.0 µM); 0% in experiment [2] (setting [7]); 2% in experiment [2] (setting [8]); -7.65% in experiment [2] (at 50.0 µM). In addition, the growth inhibition in experiment [3] (setting [7]) is 0%; in experiment [3] (setting [8]) it was -1%; in experiment [3] (at 50.0 µM), -18.3%; in experiment [4] (setting [7]) it was -7%; in experiment [4] (setting [8]) it was 3%; in experiment [4] (at 50.0 µM) it was 79.2% (active). Further, the growth inhibition is -3% in experiment [5] (setting [7]); 2% in experiment [5] (setting [8]); 15% in experiment [5] (at 50.0 µM); -1% in experiment [6] (setting [7]); -5% in experiment [6] (setting [8]); -3.9% in experiment [6] (at 50.0 µM).

As to `O=Cc1ccc2c(c1)CC1(C2)Cc2ccc3c(c2C1)CCC3` (configuration not stated), the growth inhibition in experiment [1] (setting [7]) was -1%; in experiment [1] (setting [8]) it was 68%; in experiment [1] (at 50.0 µM), 92.9% (active); in experiment [2] (setting [7]), 0%; in experiment [2] (setting [8]) it was 78% (active); in experiment [2] (at 50.0 µM), 89.3% (active). In addition, the growth inhibition in experiment [3] (setting [7]) is 14%; in experiment [3] (setting [8]), 81% (active); in experiment [3] (at 50.0 µM) it was 87.6% (active); in experiment [4] (setting [7]), -2%; in experiment [4] (setting [8]), 41%; in experiment [4] (at 50.0 µM), 73% (active). Also, the growth inhibition in experiment [5] (setting [7]) is -1%; in experiment [5] (setting [8]) it was 74% (active); in experiment [5] (at 50.0 µM), 91.5% (active); in experiment [6] (setting [7]), 1%; in experiment [6] (setting [8]), 74% (active); in experiment [6] (at 50.0 µM), 84.8% (active).

Regarding `Cc1ccc(NC(=S)SCc2ccc3c(c2)OCO3)cc1Cl`, the growth inhibition in experiment [1] (setting [7]) was 19%; in experiment [1] (setting [8]) it was 96% (active); in experiment [1] (at 50.0 µM) it was 98.9% (active); in experiment [2] (setting [7]) it was 15%; in experiment [2] (setting [8]) it was 99% (active); in experiment [2] (at 50.0 µM) it was 99.5% (active). Besides, the growth inhibition in experiment [3] (setting [7]) is 16%; in experiment [3] (setting [8]), 98% (active); in experiment [3] (at 50.0 µM) it was 99% (active); in experiment [4] (setting [7]), -7%; in experiment [4] (setting [8]), 97% (active); in experiment [4] (at 50.0 µM) it was 98.8% (active). In addition, the growth inhibition in experiment [5] (setting [7]) was 15%; in experiment [5] (setting [8]), 99% (active); in experiment [5] (at 50.0 µM) it was 99.2% (active); in experiment [6] (setting [7]), 39%; in experiment [6] (setting [8]) it was 97% (active); in experiment [6] (at 50.0 µM), 99.2% (active).

As to `O=[N+]([O-])c1ccc(Sc2ccsc2)c([N+](=O)[O-])c1`, the growth inhibition in experiment [1] (setting [7]) was 4%; in experiment [1] (setting [8]), 79% (active); in experiment [1] (at 50.0 µM) it was 46.5%; in experiment [2] (setting [7]) it was 14%; in experiment [2] (setting [8]) it was 87% (active); in experiment [2] (at 50.0 µM) it was 34.5%. Besides, the growth inhibition in experiment [3] (setting [7]) was 21%; in experiment [3] (setting [8]) it was 93% (active); in experiment [3] (at 50.0 µM) it was 48.5%; in experiment [4] (setting [7]), 4%; in experiment [4] (setting [8]) it was 61%; in experiment [4] (at 50.0 µM), 31.8%. Moreover, the growth inhibition in experiment [5] (setting [7]) was 11%; in experiment [5] (setting [8]), 86% (active); in experiment [5] (at 50.0 µM) it was 41.5%; in experiment [6] (setting [7]) it was 45%; in experiment [6] (setting [8]) it was 96% (active); in experiment [6] (at 50.0 µM) it was 78.8% (active).

As to `O=C(C1=NNC(c2ccccc2)C1C(=O)c1ccccc1)c1ccccc1` (configuration not stated), the growth inhibition is -1% in experiment [1] (setting [7]); 82% (active) in experiment [1] (setting [8]); 74.8% (active) in experiment [1] (at 50.0 µM); -7% in experiment [2] (setting [7]); 65% in experiment [2] (setting [8]); 30.6% in experiment [2] (at 50.0 µM). Further, the growth inhibition in experiment [3] (setting [7]) was 2%; in experiment [3] (setting [8]), 84% (active); in experiment [3] (at 50.0 µM), 79% (active); in experiment [4] (setting [7]), 2%; in experiment [4] (setting [8]), 67%; in experiment [4] (at 50.0 µM), 67%. Also, the growth inhibition in experiment [5] (setting [7]) is -10%; in experiment [5] (setting [8]), 86% (active); in experiment [5] (at 50.0 µM), 75% (active); in experiment [6] (setting [7]), 4%; in experiment [6] (setting [8]) it was 86% (active); in experiment [6] (at 50.0 µM), 81.2% (active).

`CC(=O)Oc1ccccc1C(=O)/C=C/c1ccccc1`: the growth inhibition in experiment [1] (setting [7]) was 3%; in experiment [1] (setting [8]), 82% (active); in experiment [1] (at 50.0 µM), -11.2%; in experiment [2] (setting [7]), 7%; in experiment [2] (setting [8]) it was 89% (active); in experiment [2] (at 50.0 µM) it was 17.4%. The growth inhibition is 4% in experiment [3] (setting [7]); 93% (active) in experiment [3] (setting [8]); 11.6% in experiment [3] (at 50.0 µM); 0% in experiment [4] (setting [7]); 40% in experiment [4] (setting [8]); -17.3% in experiment [4] (at 50.0 µM). In addition, the growth inhibition in experiment [5] (setting [7]) is -1%; in experiment [5] (setting [8]) it was 90% (active); in experiment [5] (at 50.0 µM), 61%; in experiment [6] (setting [7]) it was -1%; in experiment [6] (setting [8]) it was 98% (active); in experiment [6] (at 50.0 µM) it was 9.75%.

`COc1cccc2c1C(=O)c1c(O)c3c(c(O)c1C2=O)CC(O)(C(C)=O)CC3OC1CC(NCC2(O)OCC(O)C(O)C2O)C(O)C(C)O1` (configuration not stated): the growth inhibition in experiment [1] (setting [7]) was 54%; in experiment [1] (setting [8]), 98% (active); in experiment [1] (at 50.0 µM), 85.2% (active); in experiment [2] (setting [7]), 33%; in experiment [2] (setting [8]), 98% (active); in experiment [2] (at 50.0 µM), 86.5% (active). In addition, the growth inhibition in experiment [3] (setting [7]) was 38%; in experiment [3] (setting [8]), 98% (active); in experiment [3] (at 50.0 µM), 79.8% (active); in experiment [4] (setting [7]) it was 38%; in experiment [4] (setting [8]), 94% (active); in experiment [4] (at 50.0 µM) it was 73.3% (active). For the same compound, the growth inhibition in experiment [5] (setting [7]) is 27%; in experiment [5] (setting [8]) it was 98% (active); in experiment [5] (at 50.0 µM), 83.2% (active); in experiment [6] (setting [7]), 62%; in experiment [6] (setting [8]) it was 97% (active); in experiment [6] (at 50.0 µM) it was 87.9% (active).
